# Assay outcomes (PubChem)
# Rows were chosen to be rich in hits. Some 3.7% of all compounds tested hit in one or more screens of this group.
# PfHsp90 yeast 2 = growth inhibition of yeast expressing Plasmodium Hsp90; S. cerevisiae expressing PfHsp90, BacTiter-Glo ATP, 48 h; yeast lacking PDR1 and PDR3 efflux regulators; inhibition, % at 9.4 µM; 310,000 tested, 0.32% active;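 active = every replicate shows inhibition above about 80%, whatever the replicate mean, limit read from the data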;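 note: 0% = DMSO neutral controls and 100% = 20 µM radicicol positive controls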
# tim23-1 inh = tim23-1 yeast growth inhibition; S. cerevisiae tim23-1 growth, BacTiter-Glo luminescence, 24 h; inhibition, % at 20 µM; 330,000 tested, 1.3% active;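 active = growth inhibition of the mutant yeast at or above 50%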;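 note: temperature-sensitive mutant grown at 25 °C; plate controls were DMSO-treated mutant yeast for no effect and medium wells lacking yeast for full effect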
# tim10-1 inh = inhibits growth of tim10-1 mutant yeast. S. cerevisiae tim10-1 ts strain growth, BacTiter-Glo, 24 h. inhibition, % at 20 µM. 330,000 tested, 2.2% active. AID 463190;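 active = inhibition of at least 40%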;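 note: mutant grown at 25 °C; 0% = DMSO wells with yeast and 100% = wells holding no yeast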
# TIM10 inh = inhibits growth of TIM10 yeast strain | S. cerevisiae TIM10 strain growth, BacTiter-Glo luminescence, 24 h | inhibition, % at 10 µM | 330,000 tested, 1.4% active;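 active = inhibition of 40% or more at the single tested concentration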;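 note: wild-type TIM10 isogenic control strain grown at permissive 25 °C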
# NLRP3 yeast inh = blocks the NALP3 inflammasome reconstituted in yeast. Yeast reconstituted NLRP3/ASC/caspase-1, beta-gal luminescence, 24 h. inhibition, % at 10 µM. AID 2825. 330,000 tested, 0.39% active;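 active = inhibition of 50% or more; inactive = inhibition below 50%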;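 note: plate controls were induced DMSO wells for no effect and uninduced yeast grown without galactose for full effect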
# tim10-1 conf = tim10-1 yeast growth inhibition, confirmed. shares compounds with tim10-1 inh. S. cerevisiae tim10-1 ts strain growth, BacTiter-Glo, 24 h. inhibition, % at 20 µM. 7,400 tested, 56% active. AID 463213;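 active = inhibition of yeast growth at or above a set limit in either of two repeat tests at 20 µM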;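 note: tim10-1 mutant grown at permissive 25 °C to find synthetic lethal compounds; 0% = DMSO yeast wells and 100% = medium wells without yeast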
# The depositor's hits bear a star; . = no result shown.
SMILES,PfHsp90 yeast 2,tim23-1 inh,tim10-1 inh,TIM10 inh,NLRP3 yeast inh,tim10-1 conf
CC(=O)Oc1ccc2occ(C(=O)c3ccccc3)c2c1,.,16.6,-20.3,-9.6,43.6,.
CCCCCC(=O)NNC(=S)NC(=O)c1ccccc1[N+](=O)[O-],.,7.1,43.0*,18.3,6.3,26.4
CC(C)(C)C(=O)CSc1ccc(S(=O)(=O)N2CCN(Cc3ccccc3)CC2)cn1,-0.5,38.7,41.9*,24.4,15.7,35.7*
CC(=O)c1ccc(NC(=O)c2ccc(N3C(=O)c4cccnc4C3=O)cc2)cc1,2.3,7.8,-0.9,1.7,5.5,.
COc1ccccc1C(=O)NCCC(=O)NCc1ccncc1,-18.7,10.3,6.1,4.0,9.4,.
O=S(=O)(c1ccccc1)N1CCN(c2cccc(Cl)c2)CC1,-14.6,28.5,25.3,6.7,22.8,.
CCCC(O)(c1ccccc1)C(CN1CCOCC1)c1ccccc1 (centres undefined),-2.6,33.4,40.7*,16.7,8.0,19.4
Cc1cccc(C)c1N/C=C/c1onc(C)c1[N+](=O)[O-],12.9,1.5,1.7,-7.5,15.8,.
CCC(C)NC(=O)c1c(N)n(/N=C/c2ccccn2)c2nc3ccccc3nc12 (centres undefined),-8.6,1.7,41.6*,34.5,-2.8,17.2
COc1ccccc1-c1noc(CCC(=O)Nc2cc(C(F)(F)F)ccc2Cl)n1,.,25.0,43.1*,10.6,5.9,22.4
Cc1cc(C)c2[nH]c(O)c(N=NC(=S)NCC3CCCO3)c2c1 (centres undefined),.,8.6,13.9,22.0,4.4,.
COc1ccccc1C(=O)N1c2ccccc2Sc2ccccc21,5.1,45.2,17.5,21.5,3.1,.
COc1ccc(-n2c(C)cc(C(=O)COC(=O)Cn3cnc4ccccc43)c2C)cc1,-13.3,35.0,52.9*,27.6,15.2,27.5
N=c1oc2ccc(Br)cc2cc1C(=O)NCc1ccccc1,-1.3,25.9,36.0,18.8,-10.1,.
CC(=C/c1ccccc1)/C=N/n1c(-c2ccncc2)n[nH]c1=S,14.5,45.1,40.4*,39.9,20.6,38.0*
CC1CCN(CCNC(=S)Nc2ccc(Cl)cc2)CC1,3.8,2.8,-5.8,12.0,8.2,.
N#CC(C#N)=CC1=C2OC(c3ccccc3)=CC(c3ccccc3)=C2CCC1,-18.5,43.1,48.4*,22.9,10.2,12.6
Cc1ccc2cc(/C=N/NC(=O)CN3CCCCC3)c(Cl)nc2c1,5.5,5.7,0.0,2.9,-6.7,.
Cc1nc2cc(C(F)(F)F)ccc2n1CCNc1nc(-c2ccc(F)cc2)cs1,-22.4,15.1,45.8*,12.8,16.2,22.4
O=C(NCc1n[nH]c(=S)n1-c1ccc(F)cc1)c1ccco1,-5.2,-7.6,-1.8,-17.1,18.9,.
O=C(C1CCN(S(=O)(=O)c2cccc3nsnc23)CC1)N1CC=C(c2ccccc2)CC1,10.0,10.1,42.6*,12.2,10.9,21.2
O=c1cc(-c2ccccc2)c2c(O)cc(O)cc2o1,-11.8,-2.7,-10.1,-0.6,7.7,.
Cc1ccc(-n2cc3c(=O)n(C)c(=O)n(C)c3c2)cc1C,-7.2,22.0,25.2,16.2,19.8,.
CCCOC(=O)c1ccc(Oc2c(-c3ccc(O)cc3O)n[nH]c2C)cc1,-40.4,-110.9,55.3*,21.3,3.1,9.3
COc1ccc(-c2sc3cc4c(cc3c2C#Cc2cncn2C)OCO4)cc1,-30.1,5.3,7.0,13.4,-33.2,.
SMILES,PfHsp90 yeast 2,tim23-1 inh,tim10-1 inh,TIM10 inh,NLRP3 yeast inh,tim10-1 conf
COc1ccc(CCNC(=O)c2cc(-c3ccc(Cl)c(Cl)c3)oc2C)cc1,6.4,25.2,40.5*,29.0,15.9,35.6*
Cc1cc(O)c2c(c1)C(=O)c1cc(O)cc(O)c1C2=O,25.1,44.3,45.4*,24.1,44.1,22.8
CC(C)c1ccc(/C=C2\SC(=O)N(CC(=O)NC3C=CS(=O)(=O)C3)C2=O)cc1 (centres undefined),6.8,-13.4,4.5,11.2,5.9,.
CCN(CC)c1nc(-c2cccc(OC)c2O)nc2ccccc12,-36.3,26.5,46.6*,28.8,12.3,36.2*
C(=N\N1CCOCC1)/c1cn(-c2ccccc2)nc1-c1ccccc1,13.2,49.6,48.9*,7.7,31.2,39.8*
O=C(Nc1nc2ccc(F)cc2s1)c1cccs1,1.9,36.0,41.4*,33.9,-1.5,31.9*
O=C(Nc1cccnc1)OCc1ccccc1,0.0,21.9,-4.8,-2.6,29.4,.
Cc1nnc(SCC(=O)NC2CCCc3ccccc32)n1-c1ccccc1 (centres undefined),-4.1,6.4,15.5,2.9,0.8,.
Cc1cc(-c2nc3ccccc3o2)c2ccccc2n1,.,41.9,40.8*,21.5,8.0,22.0
Cc1ccc(S(=O)(=O)N(Cc2ccccc2)c2ccccc2C(=O)NCc2cccnc2)cc1,-1.4,24.4,40.9*,13.8,-4.6,8.5
Nc1nnc(Sc2ccc(Cl)cc2[N+](=O)[O-])s1,23.4,-1.8,15.4,3.1,20.6,.
Cc1ccc(C(=O)N2CCN(c3ccccn3)CC2)cc1[N+](=O)[O-],5.7,8.9,10.5,7.8,5.1,.
NC(=O)c1ccccc1N/C=C/C(=O)c1ccc(Cl)cc1,-37.6,7.8,16.7,-11.8,10.5,.
COC(=O)[C@]1(Cc2ccccc2)N[C@H](c2ccc(-c3ccccc3)cc2)[C@@H]2C(=O)N(C)C(=O)[C@@H]21,11.9,18.2,44.6*,13.5,12.7,18.8
CCSc1nnc2ccc(-c3cccs3)nn12,14.0,9.6,-9.7,4.0,12.7,.
COc1cccc(NC=C2C(=O)OC(C)(C)OC2=O)c1,12.1,13.9,18.5,-0.5,18.4,.
Cc1[nH]c(-c2ccc(F)cc2)cc1C(=O)N1CCN(c2ccccc2)CC1,-33.2,40.6,37.4,25.2,10.2,.
O=C(CCc1ccccc1)N[C@@H]1c2ccccc2CC[C@@H]1OCc1ccccc1,12.8,37.4,21.9,1.5,.,.
Cc1oc(-c2ccc(Cl)cc2)nc1CS(=O)CC(=O)NC1CCCCCC1 (centres undefined),12.6,30.6,32.8,29.5,-13.1,.
O=C(Nc1nc(-c2cc(Cl)sc2Cl)cs1)c1ccccc1,.,40.2,44.1*,25.5,29.0,28.3
O=C(Nc1ccc2c(c1)OCO2)c1ccc(Br)o1,-17.1,8.4,-25.5,-5.3,34.5,.
CCCc1nn(C)c2c1C(c1cccnc1)C(C#N)=C(N)O2 (centres undefined),16.5,28.6,41.1*,2.9,11.3,26.9
CCN1CCCc2cc(CN(CCN3CCOCC3)C(=S)Nc3cccc(OC)c3)ccc21,27.6,8.0,-8.6,19.8,19.3,.
COc1ccc2nc(C)cc(N3CCN(S(=O)(=O)c4ccccc4F)CC3)c2c1,.,46.6,40.2*,29.5,25.4,20.6
